Test results published in publication PMC4336329 (PLoS ONE, 2015).
Screen size: about 310,000 compounds; about 2,200 (0.71%) showed an effect of 50% or more. The effect is printed as a negative number. The sample holds strong results, similar compounds and a random draw of the others, so the mix is not that of the screen.

molecular target: human ether-à-go-go-related gene (hERG) potassium channel (human, UniProt Q12809); assay: primary screen, population patch clamp on CHO cells stably expressing hERG; higher = less effect of the substance
Sequence (Q12809 whole entry, looked up): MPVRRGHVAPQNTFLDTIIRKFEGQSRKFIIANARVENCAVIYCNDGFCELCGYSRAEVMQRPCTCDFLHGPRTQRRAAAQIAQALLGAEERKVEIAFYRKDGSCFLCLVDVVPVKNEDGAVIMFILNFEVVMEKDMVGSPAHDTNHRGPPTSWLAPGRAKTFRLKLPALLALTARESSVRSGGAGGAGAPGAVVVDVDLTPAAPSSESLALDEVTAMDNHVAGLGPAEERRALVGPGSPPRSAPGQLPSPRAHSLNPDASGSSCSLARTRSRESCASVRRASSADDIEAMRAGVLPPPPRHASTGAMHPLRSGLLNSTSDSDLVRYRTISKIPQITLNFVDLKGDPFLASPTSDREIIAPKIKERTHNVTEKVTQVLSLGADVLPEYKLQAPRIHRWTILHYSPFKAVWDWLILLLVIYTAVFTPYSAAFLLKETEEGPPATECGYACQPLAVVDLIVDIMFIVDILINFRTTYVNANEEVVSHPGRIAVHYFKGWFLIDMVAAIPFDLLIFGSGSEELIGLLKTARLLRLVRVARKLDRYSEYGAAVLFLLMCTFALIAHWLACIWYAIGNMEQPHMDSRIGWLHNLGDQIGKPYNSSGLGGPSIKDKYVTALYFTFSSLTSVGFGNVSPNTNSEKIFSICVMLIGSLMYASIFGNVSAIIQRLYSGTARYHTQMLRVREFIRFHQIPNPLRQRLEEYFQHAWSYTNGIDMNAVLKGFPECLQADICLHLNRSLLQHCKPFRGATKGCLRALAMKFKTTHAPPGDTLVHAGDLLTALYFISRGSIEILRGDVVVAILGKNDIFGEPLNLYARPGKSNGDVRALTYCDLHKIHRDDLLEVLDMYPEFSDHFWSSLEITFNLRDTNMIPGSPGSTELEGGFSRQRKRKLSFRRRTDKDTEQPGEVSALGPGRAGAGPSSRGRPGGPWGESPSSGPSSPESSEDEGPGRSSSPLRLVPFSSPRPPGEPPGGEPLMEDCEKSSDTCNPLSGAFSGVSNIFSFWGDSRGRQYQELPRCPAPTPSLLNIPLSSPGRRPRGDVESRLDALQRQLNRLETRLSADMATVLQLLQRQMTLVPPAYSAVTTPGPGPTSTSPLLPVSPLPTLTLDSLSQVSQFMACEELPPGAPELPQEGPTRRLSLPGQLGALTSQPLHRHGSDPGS

| Compound | hERG current change (%, negative = inhibition) at 1uM |
| --- | --- |
| CCNC(=O)OCCC12CC3CC(CC(C3)C1)C2 | 11.6% |
| O=C(O)c1cn(Cc2ccccc2)c2ccc(Cl)cc2c1=O | -84.4% |
| O=C(Nc1ccccc1F)N(CCCN1CCOCC1)Cc1cc2cc3c(cc2[nH]c1=O)OCCO3 | 9.36% |
| CC(Oc1ccccc1)C(=O)N=C1SC2CS(=O)(=O)CC2N1CCc1ccccc1 (stereo not drawn) | 8.75% |
| Clc1ccc2c(N3CCCC3)ccnc2c1 | -25.9% |
| Cc1cccn2c(CN3CCSCC3)c(C(=O)N3CCOCC3)nc12 | -1.36% |
| CCOc1ccccc1N1CCN(CC(O)COCc2cccs2)CC1 (stereo not drawn) | -1.54% |
| COc1ccc(OCC(=O)NCC(c2ccc(OC)cc2)N2CCCCC2)cc1 (stereo not drawn) | -1.58% |
| CCOCCCn1c(SC(C(=O)Nc2cc(C)ccc2C)c2ccccc2)nnc1-c1ccc(Cl)cc1 (stereo not drawn) | 13.5% |
| COc1cccc(C(=O)N2CCN(C3CCCCC3)CC2)c1.O=C(O)C(=O)O | 6.64% |
| CC1(C)CC(NC(=O)c2ccc(-c3ccc([N+](=O)[O-])cc3)o2)CC(C)(C)N1 | -3.5% |
| COC(=O)c1sc(NC(=S)NC(=O)c2ccccc2F)nc1C | 2.7% |
| CCc1cccc(CC)c1NC(=O)CN1C2CCCC1CC(NC(=O)Nc1cccc(OC)c1)C2 (stereo not drawn) | 9.12% |
| COC(=O)C1(C)Cc2cc(OC(C)=O)c(OC(C)=O)cc2N1 (stereo not drawn) | 11.7% |
| COc1cc(C(=S)N2CCOCC2)ccc1OC(=O)c1ccc([N+](=O)[O-])cc1[N+](=O)[O-] | 15.5% |
| O=C(Nc1cccc(Cl)c1N1CCOCC1)c1ccco1 | 4.55% |
| CCCCCCCN1C2=NCCCN2c2ccccc21.Cl | -21.6% |
| Cc1c(C(=O)Nc2cccc([N+](=O)[O-])c2)sc2ncn(CC(=O)N3CCOCC3)c(=O)c12 | 14.1% |
| Cc1ccc(OCC(O)CNCc2ccc(F)cc2)cc1 (stereo not drawn) | -14.2% |
| CCN1CCN(C(CNS(=O)(=O)c2ccc(Cl)cc2)c2cccnc2)CC1 (stereo not drawn) | -10.6% |
| O=C(c1cccc(C(F)(F)F)c1)C1CCCN(Cc2ccccc2O)C1 (stereo not drawn) | 13.2% |

| Compound | hERG current change (%, negative = inhibition) at 1uM |
| --- | --- |
| COc1cccc(S(=O)(=O)NCC(=O)N2CCCCCC2)c1 | 25% |
| OCC1(Cc2cccc(C(F)(F)F)c2)CCN(Cc2cc(F)cc(F)c2)CC1 | 4.2% |
| COC(=O)c1cc2ccsc2n1Cc1ccccc1F | -2.01% |
| CCOc1ccc(-c2c(C)n(-c3ccc(OCC)cc3)c3[n+]2CCCCC3)cc1.[O-][Cl+3]([O-])([O-])[O-] | -50.8% |
| CCOC(=O)c1cnc2ccc(OC)cc2c1NCCN1CCOCC1 | -13.3% |
| Cl.O=C1C2C3C=CC(C4CC34)C2C(=O)N1CCCCN1CCN(c2ccc(F)cc2)CC1 (stereo not drawn) | -69.2% |
| COc1ccc(C(=O)N/C(=C\c2ccccc2)C(=O)N2CCOCC2)cc1 | 9.79% |
| CCCN1C2CCCC1CC(NC(=O)c1cccc(Cl)c1)C2 (stereo not drawn) | -2.98% |
| O=C1C=C(NCc2ccc3c(c2)OCO3)CC(c2ccccc2)C1 (stereo not drawn) | -81.9% |
| COc1nc(-c2ccccc2)ccc1-c1noc(-c2cccs2)n1 | 0.091% |
| CN(C)CCCN(C(=O)C1COc2ccccc2O1)c1nc2cc3c(cc2s1)OCO3.Cl (stereo not drawn) | -21.3% |
| Cc1ccc(/C=C(\NC(=O)c2ccccc2)C(=O)NCCN2CCOCC2)o1 | 1.36% |
| CN(Cc1cccc2cnccc12)C(=O)c1cc(COc2ccc(F)cc2Cl)on1 | 19.5% |
| OC(COc1ccc(OCC(O)CN2CCCCC2)cc1)CN1CCCCC1 (stereo not drawn) | 18.1% |
| CCOc1ccc(CN(C)CC(=O)NCc2ccc(F)cc2)cc1 | -78.6% |
| CC(C)CCN1CCN(CC#Cc2ccccc2)CC1CCO (stereo not drawn) | 4.3% |
| COP(=O)(CC(=O)c1ccccc1)CC(=O)c1ccccc1 | 8.51% |
| CCCn1c(N)c(C(=O)CN(C)CC(=O)Nc2ccc(F)cc2)c(=O)[nH]c1=O | -20% |
| CC(=O)c1c(N2CCN(c3ccccc3)CC2)nc(=S)n(-c2ccccc2)c1C | 2.93% |
| CCOC(=O)C1CCN(c2c(N3CCCC(C(=O)OCC)C3)c(=O)c2=O)CC1 (stereo not drawn) | 8.36% |
| COc1ccc(OCC(O)CN(C)C(=O)/C=C/c2cccc([N+](=O)[O-])c2)cc1 (stereo not drawn) | -56.7% |

| Compound | hERG current change (%, negative = inhibition) at 1uM |
| --- | --- |
| COc1cc(NC(=S)NCc2cccnc2)cc(OC)c1 | 15.1% |
| CC[n+]1c(/C=C2\C=C(C)CC(C)(C)C2)sc2ccccc21.[I-] | -4.87% |
| N#Cc1cnn2c(-c3cccc(C(F)(F)F)c3)ccnc12 | 1.86% |
| COc1cc(O)c(C(CCN2CCCC(C)C2)c2ccc3c(c2)OCO3)c(OC)c1 (stereo not drawn) | -84.1% |
| CCOC(=O)c1nn(-c2ccccc2C)c2nc(CC(C)C)c(C#N)c(=O)n12 | 15.8% |
| Cc1nc2ccccn2c(=O)c1CCN1CCC(C(=O)c2ccc(F)cc2)CC1 | -66.2% |
| Cc1ccc(Sc2ncccc2C(=O)O)cc1C | 15.6% |
| CCCN(CCC)S(=O)(=O)c1ccc(NC(=O)c2cc(C(=O)OC)cc([N+](=O)[O-])c2)cc1 | 16.7% |
| CCOc1ccc(NC(=O)CN2CCN(CC(=O)c3ccc(OC)c(OC)c3)CC2)cc1 | -56.3% |
| COc1ccccc1/C=C/C(=O)NCC(=O)N/N=C(\CCC(=O)O)c1ccccc1 | -2.9% |
| CCOC(=O)c1[nH]ncc1CN1CCCC(C(=O)c2cc(Cl)ccc2OC)C1 (stereo not drawn) | -29.9% |
| CCOC(=O)C1(CCOc2ccccc2)CCN(Cc2ccc(NC(C)=O)cc2)CC1 | -38.6% |
| O=C(NCCN1CCN(C(=O)c2cc3ccccc3oc2=O)CC1)c1cc2ccccc2oc1=O | -0.615% |
| CCOc1ccc2[nH]c3c(N4CCN(C(=O)c5ccco5)CC4)ncnc3c2c1 | -3.41% |
| CN(C)c1ccc(C2CC(=O)C=C(Nc3ccccc3N)C2)cc1 (stereo not drawn) | 13.8% |
| CCCCN1CCC(COC(=O)c2cc(Cl)c(N)c3c2OCCO3)CC1.Cl | -23.9% |
| O=C(c1cc2ccccc2o1)c1nc2c(n1O)CCCCC2 | 9.78% |
| Clc1ccc(-c2csc(N3CCN(c4ccccc4)CC3)n2)cc1 | 6.51% |
| COc1ccc(NC(=O)CSc2nc3ccccc3c(=O)n2CCCN2CCCCC2)c(OC)c1 | -27.7% |
| Br.COc1ccc(C(=O)CN2CCCCC2)cc1 | 13.9% |
| CCN(CC)CCNCc1ccc(Br)cc1OCC(=O)NCc1ccccc1.Cl | -7.7% |

| Compound | hERG current change (%, negative = inhibition) at 1uM |
| --- | --- |
| O=C(CN1CCCCCC1)Nc1ccc(Cl)cc1F | 14.6% |
| COc1ccc2[nH]c3c(=O)n(CCN4CCOCC4)cnc3c2c1 | 9.44% |
| Fc1ccc(-c2n[nH]c(=S)c3ccccc23)cc1 | 9.98% |
| COCCn1c(=N)c(C(=O)NCc2ccco2)cc2c(=O)n3cc(C)ccc3nc21 | -92% |
| CCOc1ccc(CCNC(=O)CS(=O)(=O)Cc2nc(-c3ccc(OC)cc3)oc2C)cc1 | -0.117% |
| COc1ccc(Cl)cc1NC(=O)[C@@]1(CC(=O)O)CC(/C=C/c2ccccc2)=NO1 | 12.8% |
| Cc1cc2c(cc1C)C(c1ccccc1Br)CC(=O)N2 (stereo not drawn) | 13.7% |
| COc1cc2[nH]c3ccccc3c2cc1C | 10.5% |
| Clc1ccc(CSc2nnc(-c3cccnc3)n2Cc2ccco2)c(Cl)c1 | -42.3% |
| CC(C)n1c(N)c(C#N)c2ccc([N+](=O)[O-])cc2c1=O | -6.91% |
| COc1ccc(C2c3ccc(O)cc3Oc3ncn4nc(-c5ccccn5)nc4c32)cc1OC (stereo not drawn) | -50.1% |
| CC(C)[C@@H]1NC(=O)c2cc([N+](=O)[O-])cc(I)c2NCCC[C@@H](C(N)=O)NC(=O)[C@H](CO)NC1=O | 8.46% |
| CCN1/C(=C/c2ccc3ccc(C)cc3[n+]2CC)Sc2ccccc21.[I-] | -63.6% |
| O=c1c2ccccc2ncn1-c1ccc2c(c1)OCCO2 | 2.75% |
| CCOc1ccccc1N1CCN(C(=O)CCCN2C(=O)c3cccc4cccc(c34)C2=O)CC1 | 2.15% |
| Cc1ccc(OCCN(C)C(=O)c2cc(COc3ccc(F)cc3F)on2)cc1 | -0.323% |
| Cc1ccc(NC(=O)c2cc(N3C(=O)CCC3=O)ccc2N2CCOCC2)cc1 | 5.52% |
| COc1cccc(NC(=O)CN2CCN(CC(=O)Nc3ccc(F)cc3)CC2)c1 | -90.6% |
| CCOC(=O)CSc1cn2c(n1)CCC2 | 14.5% |
| CCOCCCn1c(=NC(=O)c2cccs2)c(C#N)cc2c(=O)n3cccc(C)c3nc21 | -53.9% |
| C[C@]12CCC3C(CCC4=C/C(=N/OCC(=O)NC(CCC(=O)O)C(=O)O)CC[C@@]43C)C1CCC2O (stereo partly drawn) | 10.5% |
